Not all results are given here.
aSyn UTR act – Activators working through SNCA 5'UTR binding (MLPCN). alpha-synuclein 5'UTR reporter, activators screen. activity score, % (tested at 7.5 µM), hits read low. 300,000 tested, 7.1% active. AID 1814; in the data active means activity score below about -60%
Active calls of the source: *.

SMILES	aSyn UTR act
O=C(NCc1cccs1)c1ccc2c(c1)OCCO2	-70*
Cc1cc(C)n2nc(Nc3ccccc3)cc2n1	-165*
Nc1ccn([C@@H]2O[C@H](CO)[C@@H](O)[C@@H]2O)c(=O)n1	81
O=C(c1cc(COc2ccc(F)c(F)c2)on1)N1CCSCC1	-94*
c1ccc(-c2csc(NC3CCCCC3)n2)cc1	-92*
CCCCn1cnc2c(cnn2-c2ccc(F)cc2)c1=O	-123*
CC1CC1C(=O)OCC(=O)Nc1ccc(N=Nc2ccccc2)cc1 (centres undefined)	-107*
CCOC(=O)Cc1c(C)nc2cc(-c3ccc(Cl)cc3)[nH]n2c1=O	-67*
CC(C)NC(=S)N/N=C/c1ccc(N2CCOCC2)cc1	-87*
Cc1ccc2c(c1)C(=O)CC(c1ccc3c(c1)OCCO3)O2 (centres undefined)	-96*
Oc1cccc(C(Nc2nccs2)c2ccc3cccnc3c2O)c1 (centres undefined)	132
Nn1c(SCc2c(F)cccc2F)nnc1-c1ccccn1	-159*
COc1ccc(C2c3ccc4ccccc4c3Oc3ncn(CCCN(C)C)c(=N)c32)cc1 (centres undefined)	90
C/C(=N\NC(=O)c1ccc(Cn2cc(Br)cn2)o1)c1ccc(NC(=O)c2ccoc2C)cc1	-77*
CCCCc1ccc(NC(=O)OC)cc1	-79*
COc1ccc(N=Nc2ccc(N)nc2N)cc1	-68*
COc1cccc(NS(=O)(=O)NC(=O)c2c[nH]c3ccccc23)c1	-63*
O=C(COC(=O)c1cc(Cl)ccc1O)c1ccc2c(c1)OCO2	-122*
COc1ccc(/C=C/C(=O)c2ccc[nH]2)cc1OC	-146*
Cc1ccc(-c2cnn(-c3cccc([N+](=O)[O-])c3)c2N)cc1	-105*
Cc1cc(C)c2c(N)c(C(=O)Nc3ccc([N+](=O)[O-])cc3)sc2n1	-144*
Cc1ccc(/C(=N/Nc2ncnc3ccccc23)C(=O)O)cc1	-69*
CNC[C@@H](Cc1ccccc1)NC[C@@H](CC1CCCCC1)NCCCc1ccccc1	125
Cn1c(=O)c(C(=O)NC2CCCCCC2)c(O)c2ccccc21	-72*
COc1cc(C2NC(=S)NC(C)=C2C(=O)Nc2ccc(C)cc2)ccc1O (centres undefined)	-171*
SMILES	aSyn UTR act
C/C(=N\NC(=O)c1c(Br)cnn1C)c1ccc(NC(=O)c2ccc(F)cc2)cc1	-108*
C/C(=N\Nc1ccc(C(=O)O)cc1)c1nc2ccccc2n1C	-148*
CCNc1ccc(Br)cc(C(=O)/C=C/c2c(Cl)cccc2Cl)c1=O	-133*
CCc1ccc(-c2nc(CCl)cs2)cc1	-123*
O=C(/C=C/N1CCOCC1)c1cc2ccccc2o1	-82*
Cc1ccc(Nc2nc(COC(=O)C3CC3)cs2)cc1	-105*
O=C1OC(c2ccc(Br)cc2)=N/C1=C\N1CCCCC1	-95*
O=C(/C=C/c1ccc2c(c1)OCO2)Nc1nc2ccc(F)cc2s1	-110*
COc1cccc(N2CCN(C3C4CC5CC(C4)CC3C5)CC2)c1 (centres undefined)	-95*
Cc1cc(NC(=O)/C=C/c2ccc(Br)cc2)no1	-74*
Cc1ccc(CSc2nnc(SCC(=O)N/N=C/c3ccc(C(=O)O)cc3)s2)cc1	70
COc1cc(/C=C/c2noc(-c3ccccc3O)n2)ccc1OC(C)=O	-130*
O=C(Nc1ccccc1)c1ccc(F)cc1F	-108*
Cc1ccc(-c2csc(NC(=O)CSc3nc4ccccc4o3)n2)cc1	-94*
O=C(c1ccc2nc(Cc3cccc(Cl)c3)oc2c1)N1CCOCC1	-99*
CCOC(=O)c1c(C)[nH]c2cc(Br)c(O)cc12	-92*
Cc1ccc(/C=C/c2nc3ccccc3s2)s1	71
N#C/C(=C(/O)c1cccs1)c1nc2ccccc2[nH]1	-102*
Cc1ccc2[nH]c3c(NCc4ccco4)ncnc3c2c1	-203*
Cc1ccc(NC(=O)N/C=C/c2ccccc2)cc1	-92*
Cc1ccc(NC(=O)CSc2nnc(-c3cccs3)o2)cc1S(=O)(=O)N(C)C	-164*
O=C(C1CC(c2ccc(F)cc2)=NO1)N1CCCCC1 (centres undefined)	-141*
O=C(O)c1ccc(-c2noc(-c3cccc(F)c3)n2)cc1	-96*
O=C(NNC(=O)c1cnccn1)c1ccc(Cl)c(Cl)c1	51
O=C(NC1=NCCS1)c1ccc(C(F)(F)F)cc1	-123*
SMILES	aSyn UTR act
Cc1cc2nc(-c3ccc(SCc4ccc(C(=O)O)cc4)nc3)[nH]c2cc1C	-160*
O=C(Nc1ccc2nccnc2c1)Nc1ccccc1Cl	-90*
Cc1cc(=O)n2[nH]c(-c3ccc(F)cc3)cc2n1	-64*
CC(C)(C)c1ccc(/C=C/C(=O)Nc2ccncc2)cc1	-77*
Cc1ccnc(NC(=S)NC(=O)c2ccco2)c1	-140*
COc1ccc(Nc2nc(N)c([N+](=O)[O-])c(NC3CCCCC3)n2)cc1	62
Cc1ccc(CN2C(=O)/C(=C\c3ccc(C(=O)NCc4cccnc4)cc3)Oc3ccccc32)cc1	101
O=C(Nc1ccc(/C=C/c2nc3ccccc3o2)cc1)c1ccc(F)cc1	-117*
O=C(Nc1ccc2c(c1)OCCO2)c1cccc(S(=O)(=O)N2CCOCC2)c1	-88*
COC(=O)C1C(=O)c2c([nH]c(C(=O)OC3CCCC3)c2C)CC1C (centres undefined)	-131*
Cc1ccc(NC(=S)c2ccccc2)cc1	-152*
Cc1cc(C)n(-c2nnc3c4ccccc4n(C)c3n2)n1	-69*
Cc1ccc(Nc2nc(-c3ccc(F)cc3)cs2)nc1	-175*
O=C(/C=C/Nc1ccccc1)c1ccc(Cl)cc1Cl	-122*
CCc1c(C)nc2cc(-c3ccc(OC)cc3)[nH]n2c1=O	-156*
Cc1nc(N)sc1-c1csc(N(C)c2ccc(O)cc2)n1	-127*
Cc1cc(C)n(-c2nc(-c3ccc(Cl)c(Cl)c3)cs2)n1	-109*
COc1cccc(-c2noc(-c3cccnc3)n2)c1	-152*
Cc1nc(NC(=O)/C=C/c2ccccc2)sc1C(=O)N(C)C	-166*
Nc1ccc2c(c1)C(=O)c1ccccc1C2=O	-145*
Fc1ccc(/C=N/Nc2nc3ccccc3[nH]2)cc1F	-159*
CN(C)c1ccc(/C=N\Nc2ccccn2)cc1	-232*
COc1ccc2c(c1)CCC1C2=NN(/C(C)=C/C(C)=O)C1c1cccc(F)c1 (centres undefined)	-66*
Clc1ccc(CO/N=C2\CCCc3nonc32)cc1	-70*
CC(C)CNc1nc(N)c([N+](=O)[O-])c(NCc2ccccc2)n1	77
SMILES	aSyn UTR act
CSC1=NC(C)(C)CC2(C)Nc3ccccc3N12 (centres undefined)	-88*
CCCOC(=O)c1ccc(NC(=O)/C=C/c2cccs2)cc1	-209*
CC(=O)Nc1ccc(Nc2nc(-c3cc4ccccc4oc3=O)cs2)cc1	-449*
N=c1n(Cc2ccccc2)c2ccccc2n1CC(O)COc1ccc(Cl)cc1Cl (centres undefined)	90
O=C(Nc1ccc(N2CCOCC2)c(Cl)c1)c1ccc(F)cc1	-140*
CC(C)(C)C(=O)Nc1ccc(C(=O)Nc2cccnc2)cc1	-120*
COc1cc(/C=N/NC(=O)c2cc(-c3cccn3C)n[nH]2)cc(OC)c1OC	-71*
CC(C)c1cc(C(=O)Nc2cccnc2)no1	-85*
O=C(Nc1nc2ccccc2[nH]1)C1CCCO1 (centres undefined)	-79*
COc1cc2[nH]c3ccccc3c2cc1C	-65*
Cc1ccc(C(=O)Nc2ccc(Br)c(C(F)(F)F)c2)cc1	-212*
Fc1ccc2nc(Nc3nc4cc5c(cc4s3)OCCO5)sc2c1	-128*
CCOC(=O)c1c(C)[nH]c(C(=O)COC(=O)C2CC2C)c1C (centres undefined)	-143*
CN(C)N1C(=O)/C(=C/c2ccco2)SC1=Nc1ccccc1	-64*

Bioassay records as filed in PubChem.
